Screens deposited in PubChem BioAssay by National Center for Advancing Translational Sciences (NCATS).
HP1b binding inh: HTS for Inhibitors of HP1-beta Chromodomain Interactions with Methylated Histone Tails | AID 540317, 2011 | Potency, µM (titrated, usually from 114 µM), for inactives: top-dose activity change, negative = inhibition, most hits filed as inhibitors | Chromobox protein homolog 1 (Homo sapiens), P83916 | AlphaScreen HP1-beta / biotin-H3K9me3 peptide binding | 390,000 tested, 0.56% active; further: potency means the concentration at half of the fitted maximal effect; nearly all actives have a fitted effect of over 70% in size
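HP1-beta protein (50 nM final) preincubated 30 min at room temperature with biotinylated H3(1-18)K9me3 peptide (50 nM) in PBS pH 7.4, 0.01% Tween-20, then compound added for 30 min. AlphaScreen streptavidin donor/nickel chelate acceptor beads (10 ug/mL final), 30 min dark, luminescence read.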
BAZ2B block: qHTS Assay for Inhibitors of BAZ2B; Bromodomain adjacent to zinc finger domain protein 2B (Homo sapiens), Q9UIF8; AlphaScreen BAZ2B-H3K14Ac peptide displacement; Potency, µM (highest dose often 114 µM), without a hit: at the top dose activity change, negative = inhibition, hits mostly inhibitors; 360,000 tested, 4.4% active; AID 504333, 2011; further: potency means the concentration at half of the fitted maximal effect; on the % scale 0 is the no-effect control and ±100 the full control effect; nearly all actives have a fitted effect of over 60% in size
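In this displacement format the biotinylated H3(5-23) peptide acetylated at Lys14 serves as ligand at 50 nM, with BAZ2B at 50 nM in PBS pH 7.4 containing 0.01% Tween-20. Donor and acceptor beads are 10 ug/mL final.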
JMJD2A Tudor: qHTS Assay for Inhibitors of JMJD2A-Tudor Domain. AlphaScreen JMJD2A-Tudor / H3K4me3 peptide binding. Potency, µM (titrated, usually from 114 µM), for the others: at the highest dose activity change, negative = inhibition, actives largely listed as inhibitors. 390,000 tested, 4.4% active; further: potency means the concentration at half of the fitted maximal effect; on the % scale 0 is the no-effect control and ±100 the full control effect; nearly all actives have a fitted effect of over 50% in size
KAT2A inh: qHTS Assay for Inhibitors of GCN5L2; Histone acetyltransferase KAT2A (Homo sapiens), Q92830; Potency, µM (titrated, usually from 58.9 µM), for inactives: at the highest dose activity change, negative = inhibition, most hits filed as inhibitors; GCN5L2 HAT assay, ThioGlo1 CoA-SH fluorescence; 390,000 tested, 0.21% active; AID 504327, 2011; further: potency means the concentration at half of the fitted maximal effect; on the % scale 0 is the no-effect control and ±100 the full control effect
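ThioGlo1-coupled HAT assay: 20nM GCN5L2, 70uM acetyl-CoA, 75uM H3(1-25) peptide, pH 7.5. Fluorescence read at 340/540nm at start and after 20 min at room temperature.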
PLK1 PBD block: qHTS for Inhibitors of PLK1-PDB (polo-like kinase 1 - polo-box domain): Primary Screen; AID 720504, 2013; 360,000 tested, 2.8% active; Potency, µM, without a hit: max response, negative = inhibition, usual class: inhibitors; Plk1 PBD binding of FITC phosphopeptide, fluorescence polarization; further: potency means the concentration at half of the fitted maximal effect; series mostly up to about 57 µM; on the % scale 0 is the no-effect control and ±100 the full control effect; nearly all actives have a fitted effect of over 65% in size
Target sequence (P53350 whole entry, looked up, the tested form may be a part): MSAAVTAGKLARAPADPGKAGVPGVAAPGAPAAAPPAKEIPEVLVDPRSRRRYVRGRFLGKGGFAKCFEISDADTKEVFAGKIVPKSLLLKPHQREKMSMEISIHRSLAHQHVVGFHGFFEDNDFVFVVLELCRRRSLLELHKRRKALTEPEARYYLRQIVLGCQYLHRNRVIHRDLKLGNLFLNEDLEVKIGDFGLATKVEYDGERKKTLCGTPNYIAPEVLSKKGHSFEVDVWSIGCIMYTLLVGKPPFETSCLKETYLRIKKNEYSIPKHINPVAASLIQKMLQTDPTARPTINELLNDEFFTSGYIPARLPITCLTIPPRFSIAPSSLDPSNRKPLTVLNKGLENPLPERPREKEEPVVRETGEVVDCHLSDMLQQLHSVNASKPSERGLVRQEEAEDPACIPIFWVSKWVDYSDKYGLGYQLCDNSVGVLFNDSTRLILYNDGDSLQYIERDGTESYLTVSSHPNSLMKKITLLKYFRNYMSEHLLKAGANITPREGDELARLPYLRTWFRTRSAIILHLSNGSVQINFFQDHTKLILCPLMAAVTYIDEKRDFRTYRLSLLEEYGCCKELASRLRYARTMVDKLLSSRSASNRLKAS
PI5P4K alpha inh: qHTS for Inhibitors of phosphatidylinositol 5-phosphate 4-kinase (PI5P4K); Phosphatidylinositol 5-phosphate 4-kinase type-2 alpha (Homo sapiens), P48426; PI5P4Kalpha enzyme, ADP-Glo luminescence, 60 min; stronger effect = lower value; max response, %; 330,000 tested, 1.2% active; AID 652105, 2013; active means max response of -50% or lower; inconclusive means between -30% and -50%; inactive means -30% or higher; further: value at the top dose of about 77 µM; on the % scale 0 is the no-effect control and ±100 the full control effect
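Compounds were pin-transferred onto PI5P4Kalpha and substrate in HEPES pH 7.4 buffer with EGTA, CHAPS and 5% DMSO. ATP (5 microM final) started the reaction, which ran 60 minutes at room temperature before ADP-Glo detection.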
Active calls of the source: *; ? = inconclusive; nt = no result shown; [ ] = another dose, or the depositor's remark. Rows were chosen to be rich in hits. Some 7% of all compounds tested hit in one or more screens of this group. Unless noted, the call rests on the fitted dose curve; in most records, active means well fitted curve in the direction sought with a large enough effect; inconclusive means small, poorly fitted or top-dose-only effect, or another doubt; inactive means no such curve, though single readings can be large; an effect the other way counts as inactive or inconclusive.

SMILES	HP1b binding inh	BAZ2B block	JMJD2A Tudor	KAT2A inh	PLK1 PBD block	PI5P4K alpha inh
CCCCCn1c(SCCCC)nc2c1c(=O)[nH]c(=O)n2C	-36%	-3%	?	-5%	27µM*	-15
C#CCOS(=O)OC1CCCCC1Oc1ccc(C(C)(C)C)cc1 (stereo unspecified)	nt	nt	nt	-19%	nt	nt
NC(Cc1ccc(Oc2cc(I)c(O)c(I)c2)c(I)c1)C(=O)O (stereo unspecified)	nt	nt	nt	14µM*	nt	nt
O=C1NCCOC(=O)[C@H](Cc2ccc(F)cc2)CC/C=C/C[C@@H]1CC(=O)N(CCO)Cc1ccccc1	44%	nt	-11%	3%	-8%	-2
CCN(CC)c1ccc(C=C2C(=O)N(C)C(=S)N(C)C2=O)o1	-25%	?	-30%	-3%	35%	-27
COc1ccc(S(=O)(=O)N2Cc3cnnn3-c3ccccc3C2C#N)cc1 (stereo unspecified)	44%	nt	-28%	nt	-13%	-17
Cn1c(C(=O)NCCOc2ccccc2Cl)cc(=O)n(C)c1=O	53%	-22%	-23%	-4%	-11%	-3
CCOC(=O)c1c(-n2c(C)cc(/C=C3/C(=O)NC(=O)N(CC)C3=O)c2C)sc2c1CCCC2	26%	nt	-19%	nt	?	-17
CCC(=O)Nc1ccc(C(=O)OCc2ccccc2Cl)cc1	61%	3%	7%	0%	0%	22
CC1=C(O)C(=O)[C@@H]2O[C@@H]2C1=O	nt	nt	nt	-3%	nt	nt
N#CC1=C(N)Oc2c(c(=O)sc3ccccc23)C1c1cccnc1 (stereo unspecified)	18%	-15%	-17%	-5%	0%	-63*
CN1C(=O)N(C)C(=O)C2(Cc3c(nc4ccccn4c3=O)N3CCc4ccccc4C32)C1=O (stereo unspecified)	?	19%	?	4%	17µM*	-4
CCOP(=S)(OCC)Oc1ccc(Cl)cc1Cl	nt	nt	nt	-14%	nt	nt
C=C[C@]12CN(C)[C@H]3C1[C@@]1(C(=O)Nc4ccccc41)[C@H]1C[C@H]2[C@H]3CO1	nt	nt	nt	12%[21.4 µM]	nt	nt
C[N+]1(CC(O)c2ccccc2)CCCCCC1 (stereo unspecified)	9%	79µM*	-4%	-13%	-4%	0
O=c1c2ccccc2nc2n1CCS2(=O)=O	60%	-15%	-17%	1%	-28%	4
COc1ccc(N2C(=O)NC(=O)/C(=C\c3cn(CC(=O)N4CCOCC4)c4ccccc34)C2=O)c(OC)c1	44%	-24%	-20%	-5%	11µM*	1
CCOc1cc(-c2c(C#N)c(=O)[nH]c3c2c(C)nn3-c2ccc(F)cc2)ccc1O	30%	-18%	-6%	-1%	?	-56*
COc1ccc(/C=N/NC(=O)c2cccc([N+](=O)[O-])c2)cc1OC	43%	-15%	-7%	-6%	-10%	1
Cc1cc(/C=C2\C(=O)NC(=O)N(c3ccc(Cl)cc3)C2=O)c(C)n1-c1cccc(C(=O)O)c1	-3%	-39%	?	-23%	27µM*	?
C[CH2][Hg][S]c1ccccc1C(=O)O	?	nt	18µM*	?	2.7µM*	22
CC(C)(C)c1ccc(O)c(CN2CCN(c3ccccc3)CC2)c1	7%	-17%	-12%	4%	-8%	12
CC1CCN(C(=O)c2ncn(C)c2C(=O)N2CCC(C)CC2)CC1	13%	nt	22µM*	-5%	?	-13
CN(C)c1ccc(CN2CC=C(c3ccc(F)cc3)CC2)cc1	-38%	50µM*	50µM*	-4%	0%	nt
